Assay results: PubChem BioAssay (Tox21)
Several values for one entry are separate records, joined by “and”; a condition that tells them apart may be missing. Equal entries are not always repeated. Results filed as inconclusive are left out. Some structures have more than one record in an assay (separate samples or runs), and their calls can disagree. Activity calls are given as the source filed them. The call rests on the fitted dose curve; in most records, active means well fitted curve in the direction sought with a large enough effect in the repeat runs; inconclusive means weak or mixed curves; inactive means no such curve, though single readings can be large; an effect the other way counts as inactive or inconclusive.

Tests used:
[1] = qHTS RealTime-Glo MT Cell Viability Assay in HepG2 cells - 8 hour (AID 1224873); further: nearly all actives have a fitted effect of over 55% in size; further: potency means the concentration at half of the fitted maximal effect
Procedure, shortened: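 Real-time viability: cells seeded at 600 per well together with NanoLuc and cell-permeant prosubstrate, compounds added after 5 h incubation. Luminescence tracked at 0, 8, 16, 24, 32 and 40 h of exposure.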

[2] = qHTS RealTime-Glo MT Cell Viability Assay in HEK293 cells - 40 hour (AID 1224874); details: RealTime-Glo luminescence; max response: stronger effect = lower value; further: nearly all actives have a fitted effect of over 50% in size; further: potency means the concentration at half of the fitted maximal effect
Procedure, shortened: (§1)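 Real-time viability in HEK293: signal arises when living cells convert a prosubstrate for NanoLuc in the medium, so luminescence tracks viable cell number. Compound (23 nL, DMSO) added 5 h post-seeding; kinetic reads at 0–40 h, 37 C.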

[3] = A CellTox Green Cytotoxicity Assay to monitor cytotoxicity in HEK293 cells - 24 hour (AID 1224875); further: nearly all actives have a fitted effect of over 45% in size; further: potency means the concentration at half of the fitted maximal effect
Procedure, shortened: (§2)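 Cells (HEK293, 600/well) and dye reagent are dispensed together. After 5 h at 37 C, 23 nL compound is pinned in. Plates stay at 37 C for 40 h with fluorescence read at 0h, 8h, 16h, 24h, 32h and 40h.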

[4] = A CellTox Green Cytotoxicity Assay to monitor cytotoxicity in HepG2 cells - 16 hour (AID 1224876); further: nearly all actives have a fitted effect of over 45% in size; further: potency means the concentration at half of the fitted maximal effect
Procedure, shortened: (§3)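 Cells and non-lytic dye reagent are dispensed together (600 HepG2 cells/well) and incubated 5 h before DMSO compound transfer. Kinetic fluorescence is then recorded in the same wells during 40 h at 37 C.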

[5] = qHTS RealTime-Glo MT Cell Viability Assay in HepG2 cells - 32 hour (AID 1224877); further: nearly all actives have a fitted effect of over 55% in size; further: potency means the concentration at half of the fitted maximal effect
Procedure, shortened: (§4)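 HepG2 cells (600/well) were dispensed with RealTime-Glo reagents, incubated 5 h at 37 °C, then treated with compounds in DMSO for up to 40 h. Nonlytic NanoLuc luminescence reflecting viable cells was read at each stated time point.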

[6] = A CellTox Green Cytotoxicity Assay to monitor cytotoxicity in HepG2 cells - 24 hour (AID 1224878); further: nearly all actives have a fitted effect of over 45% in size; further: potency means the concentration at half of the fitted maximal effect
Procedure, shortened: as §3

[7] = A CellTox Green Cytotoxicity Assay to monitor cytotoxicity in HepG2 cells - 40 hour (AID 1224879); further: nearly all actives have a fitted effect of over 40% in size; further: potency means the concentration at half of the fitted maximal effect
Procedure, shortened: as §3

[8] = qHTS RealTime-Glo MT Cell Viability Assay in HEK293 cells - 0 hour (AID 1224880); further: top concentration of the series differs between compounds; nearly all actives have a fitted effect of over 45% in size
Procedure, shortened: as §1

[9] = A CellTox Green Cytotoxicity Assay to monitor cytotoxicity in HEK293 cells - 32 hour (AID 1224881); further: nearly all actives have a fitted effect of over 40% in size; further: potency means the concentration at half of the fitted maximal effect
Procedure, shortened: as §2

[10] = A CellTox Green Cytotoxicity Assay to monitor cytotoxicity in HepG2 cells - 0 hour (AID 1224882); further: nearly all actives have a fitted effect of over 35% in size
Procedure, shortened: as §3

[11] = A CellTox Green Cytotoxicity Assay to monitor cytotoxicity in HEK293 cells - 8 hour (AID 1224884); further: nearly all actives have a fitted effect of over 35% in size; further: potency means the concentration at half of the fitted maximal effect
Procedure, shortened: as §2

[12] = qHTS RealTime-Glo MT Cell Viability Assay in HepG2 cells - 16 hour (AID 1224885); further: nearly all actives have a fitted effect of over 50% in size; further: potency means the concentration at half of the fitted maximal effect
Procedure, shortened: as §4

[13] = A CellTox Green Cytotoxicity Assay to monitor cytotoxicity in HEK293 cells - 16 hour (AID 1224888); further: nearly all actives have a fitted effect of over 35% in size; further: potency means the concentration at half of the fitted maximal effect
Procedure, shortened: as §2

[14] = qHTS RealTime-Glo MT Cell Viability Assay in HepG2 cells - 0 hour (AID 1224889); further: nearly all actives have a fitted effect of over 50% in size
Procedure, shortened: as §4

[15] = A CellTox Green Cytotoxicity Assay to monitor cytotoxicity in HepG2 cells - 8 hour (AID 1224890); further: nearly all actives have a fitted effect of over 45% in size; further: potency means the concentration at half of the fitted maximal effect
Procedure, shortened: as §3

[16] = qHTS assay to identify small molecule antagonists of the estrogen receptor alpha (ER-alpha) signaling pathway using the BG1 cell line in the presence of 0.1 nM 17-beta-estradiol - cell viability counter screen (AID 1259241); further: nearly all actives have a fitted effect of over 40% in size; further: potency means the concentration at half of the fitted maximal effect
Procedure, shortened: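 VM7Luc4E2 cells (endogenous ER-alpha, 4×ERE-luciferase), hormone-starved 5 days in charcoal-stripped FBS, were treated with compounds plus 0.1 nM 17beta-estradiol for 22 hr at 37C; viability read in same wells as CellTiter-Fluor live-cell protease fluorescence.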

[17] = A CellTox Green Cytotoxicity Assay to monitor cytotoxicity in HepG2 cells - 32 hour (AID 1224883); further: nearly all actives have a fitted effect of over 50% in size; further: potency means the concentration at half of the fitted maximal effect
Procedure, shortened: as §3

[18] = qHTS RealTime-Glo MT Cell Viability Assay in HEK293 cells - 24 hour (AID 1224886); further: nearly all actives have a fitted effect of over 50% in size; further: potency means the concentration at half of the fitted maximal effect
Procedure, shortened: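 HEK293 cells seeded with NanoLuc/prosubstrate reagent, rested 5 h at 37 C, then dosed and kept at 37 C up to 40 h. Nonlytic real-time luminescence from viable cells read at 0, 8, 16, 24, 32 and 40 h.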

[19] = qHTS RealTime-Glo MT Cell Viability Assay in HEK293 cells - 8 hour (AID 1224887); further: nearly all actives have a fitted effect of over 50% in size; further: potency means the concentration at half of the fitted maximal effect
Procedure, shortened: as §1
On the % scale 0 is the no-effect control and ±100 the full control effect.

N#Cc1c[nH]cc1-c1cccc2c1OC(F)(F)O2
inactive: Potency [1] | Potency [3] | Potency [4] | Potency [5] | Potency [6] | Potency [8] | Potency [9] | Potency [10] | Potency [11] | Potency [12] | Potency [13] | Potency [14] | Potency [15] | Potency [16]
active: Potency [2] 6.16 µM | Potency [7] 13.8 µM

CCC(C)c1cccc(C(C)CC)c1O (stereo not given)
inactive: Potency [1] | max response [2] -7.36% | Potency [8] | Potency [10] | Potency [11] | Potency [12] | Potency [18] | Potency [19]
active: Potency [3] 38.9 µM | Potency [4] 17.4 µM | Potency [6] 19.5 µM | Potency [7] 19.5 µM | Potency [9] 30.9 µM | Potency [17] 19.5 µM | Potency [15] 19.5 µM

[O]=[Cr](=[O])([OH])[O][Cr](=[O])(=[O])[OH]
inactive: Potency [1] | Potency [3] | Potency [4] | Potency [6] | Potency [8] | Potency [9] | Potency [10] | Potency [11] | Potency [13] | Potency [14] | Potency [15] | Potency [16]
active: Potency [2] 3.5 µM and 2.18 µM | Potency [7] 9.86 µM and 12.3 µM | Potency [17] 12.4 µM | Potency [18] 12.4 µM and 6.9 µM

CCCN
inactive: Potency [1] | max response [2] -0.242% | Potency [3] | Potency [4] | Potency [5] | Potency [6] | Potency [7] | Potency [8] | Potency [9] | Potency [10] | Potency [17] | Potency [12] | Potency [18] | Potency [19] | Potency [13] | Potency [14] | Potency [15] | Potency [16]

CCC[CH2][Sn]([CH2]CCC)([CH2]CCC)[CH2]CCC
inactive: Potency [14]
active: Potency [1] 11 µM | Potency [2] 7.76 µM | Potency [3] 17.4 µM | Potency [4] 17.4 µM | Potency [5] 4.9 µM | Potency [6] 13.8 µM | Potency [7] 11 µM | Potency [9] 13.8 µM | Potency [17] 15.5 µM | Potency [11] 49 µM | Potency [12] 6.92 µM | Potency [18] 9.77 µM | Potency [19] 11 µM | Potency [15] 21.9 µM | Potency [16] 19.3 µM

CCOP(=O)(OCC)Oc1nc(Cl)c(Cl)cc1Cl
inactive: Potency [1] | max response [2] -5.34% | Potency [3] | Potency [4] | Potency [5] | Potency [6] | Potency [7] | Potency [8] | Potency [9] | Potency [10] | Potency [17] | Potency [11] | Potency [12] | Potency [18] | Potency [19] | Potency [13] | Potency [14] | Potency [15] | Potency [16]

CC(Cc1ccc(O)cc1)NCC(O)c1cc(O)cc(O)c1 (stereo not given)
inactive: Potency [1] | max response [2] 1.61% | Potency [3] | Potency [4] | Potency [5] | Potency [6] | Potency [7] | Potency [8] | Potency [9] | Potency [10] | Potency [17] | Potency [11] | Potency [12] | Potency [18] | Potency [19] | Potency [13] | Potency [14] | Potency [15] | Potency [16]

ClC1=C(Cl)[C@]2(Cl)[C@H]3[C@H]([C@@H]4C=C[C@H]3C4)[C@@]1(Cl)C2(Cl)Cl
active: Potency [1] 49 µM | Potency [2] 48.9 µM and 43.6 µM | Potency [3] 48.9 µM and 49 µM | Potency [4] 54.9 µM | Potency [6] 54.9 µM | Potency [7] 54.9 µM | Potency [9] 54.9 µM and 49 µM | Potency [17] 54.9 µM | Potency [11] 54.9 µM | Potency [12] 49 µM | Potency [18] 43.6 µM | Potency [19] 43.6 µM and 38.9 µM | Potency [13] 54.9 µM and 49 µM | Potency [15] 54.9 µM
inactive: Potency [8] | Potency [10] | Potency [14] | Potency [16]

c1ccc2c(c1)cc1ccc3cccc4ccc2c1c34
inactive: Potency [1] | max response [2] -10.6% | Potency [3] | Potency [4] | Potency [5] | Potency [6] | Potency [8] | Potency [9] | Potency [10] | Potency [11] | Potency [12] | Potency [13] | Potency [14] | Potency [15]
active: Potency [7] 7.05 µM | Potency [17] 7.05 µM

CN1C2CCC(C)(C)C1CC(OC(=O)C(O)(c1cccs1)c1cccs1)C2 (stereo not given)
inactive: Potency [1] | max response [2] -25.3% | Potency [3] | Potency [4] | Potency [5] | Potency [6] | Potency [7] | Potency [8] | Potency [9] | Potency [10] | Potency [17] | Potency [12] | Potency [18] | Potency [19] | Potency [14] | Potency [15] | Potency [16]

O=S1OCC2C(CO1)C1(Cl)C(Cl)=C(Cl)C2(Cl)C1(Cl)Cl (stereo not given)
inactive: Potency [8] | Potency [10] | Potency [14]
active: Potency [1] 48.9 µM | Potency [2] 21.9 µM and 38.9 µM | Potency [3] 55 µM and 54.9 µM | Potency [4] 48.9 µM | Potency [6] 48.9 µM | Potency [7] 54.9 µM | Potency [9] 49 µM and 54.9 µM | Potency [17] 54.9 µM | Potency [12] 48.9 µM | Potency [18] 21.9 µM and 38.9 µM | Potency [19] 43.6 µM | Potency [15] 54.9 µM
inactive and 54.9 µM (active): Potency [5]

O=c1[nH]c2cc(Cl)ccc2n1C1CCNCC1
inactive: Potency [1] | max response [2] 4.84% | Potency [3] | Potency [4] | Potency [5] | Potency [6] | Potency [7] | Potency [8] | Potency [9] | Potency [10] | Potency [17] | Potency [11] | Potency [12] | Potency [18] | Potency [19] | Potency [13] | Potency [14] | Potency [15] | Potency [16]
